# Laboratory results published in the supplement of paper PMC3334620.
# Over roughly 33,000 sequences, “E-score (-0.5 to 0.5)” has its median near -0.035; the highest 2% begin near 0.34. For the sample, the highest values were picked, then their nearest neighbours and some sequences at random.
# Target: T1, Mot3 (UniProt P54785)
# T1 sequence: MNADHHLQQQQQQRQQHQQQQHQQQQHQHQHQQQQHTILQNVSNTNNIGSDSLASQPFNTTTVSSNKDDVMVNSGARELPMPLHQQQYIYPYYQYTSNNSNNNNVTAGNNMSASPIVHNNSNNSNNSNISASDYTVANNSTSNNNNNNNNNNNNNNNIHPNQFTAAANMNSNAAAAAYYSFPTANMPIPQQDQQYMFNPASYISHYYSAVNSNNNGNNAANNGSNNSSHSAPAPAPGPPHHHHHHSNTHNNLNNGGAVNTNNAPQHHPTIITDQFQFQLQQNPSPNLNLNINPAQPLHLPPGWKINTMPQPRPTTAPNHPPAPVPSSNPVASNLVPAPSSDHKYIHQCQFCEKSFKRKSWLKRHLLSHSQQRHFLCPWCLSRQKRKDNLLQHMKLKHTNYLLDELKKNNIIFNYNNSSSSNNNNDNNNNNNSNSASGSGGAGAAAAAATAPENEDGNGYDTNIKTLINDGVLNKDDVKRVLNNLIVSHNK
# Experiment: PBM E-score (8-mer binding enrichment) (E-score (-0.5 to 0.5)); higher = stronger / more preferred TF binding
# Conditions: protein concentration: 200 nM; construct: GST-full length
# Experimental: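 Universal 'all 10-mer' protein binding microarrays (Agilent AMADID 015681) probed with GST-tagged S. cerevisiae TFs (full-length or DBD) made by in vitro transcription/translation (PURExpress), about 100-200 nM. Bound TF was detected with fluorescent anti-GST. Each ungapped 8-mer (which stands for itself and its reverse complement) is scored by the PBM enrichment score (E-score), a modified Wilcoxon-Mann-Whitney statistic from -0.5 to +0.5, computed with the Universal PBM Analysis Suite. Scale: above 0.35 generally sequence-specific binding.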
row,Sequence,PBM E-score
1,GCCATGTA,0.383
2,AGAGTGAT,0.105
3,TCAAGACA,-0.0248
4,ACATGATC,0.385
5,CAGCGAGG,-0.276
6,ACGCTTTG,-0.111
7,AAAGTCGG,-0.0308
8,CTAGGCCC,-0.21
9,TGGCACAA,-0.0932
10,GTAGGAAC,0.457
11,CACACGGA,0.0661
12,TAGCTAGA,-0.0751
13,CTGCAGGC,0.406
14,ATACACAC,0.326
15,ATTACAAC,0.286
16,CAGGTCGC,-0.225
17,GCCGTGAA,-0.128
18,CGTACCTA,0.395
19,ATGCCCCC,-0.266
20,AGCAGTCA,0.0249
21,GATGTCAA,0.144
22,CGCCACCC,-0.0907
23,CCACACCG,-0.0267
24,AACAGCTC,-0.162
25,GGTGACAA,-0.12

row,Sequence,PBM E-score
1,AGTTCCGA,-0.142
2,AGAGGGCC,-0.371
3,AAAGGTAC,0.42
4,CTCGTGTA,0.353
5,ACTGAGAG,-0.0806
6,CGGCAATA,0.0917
7,ACCTGAAG,-0.135
8,GAGGCATC,0.145
9,CCTGTTAA,0.297
10,ACGCAACT,0.0644
11,GCAATGGA,-0.00402
12,TATCGGCA,-0.0281
13,AACCAAAT,0.127
14,ATGTTAAA,0.392
15,AGAAGGTG,-0.0242
16,ATTGCCAG,-0.156
17,AGCCTGAA,0.223
18,GATGAAGA,-0.135
19,ATTGTAAA,0.3
20,ATGCAATG,-0.0896
21,CTCGTCTA,-0.168
22,CGCACCGA,-0.27
23,AGGAAACG,0.339
24,AAGGTATT,0.16
25,TACAGGGA,0.0536

row,Sequence,PBM E-score
1,CGCGTGTA,0.375
2,CGGGCACG,0.263
3,ACAGGAAA,0.453
4,AATACGCT,0.188
5,AGCAGGCG,0.148
6,CAGGTCAG,-0.242
7,CCGGTACA,0.0242
8,GTTAGGGA,-0.113
9,AGGCACCC,0.491
10,CATGTTTA,0.371
11,ATGAATGG,-0.0783
12,CTGGCACC,-0.232
13,CCACAATA,-0.0891
14,GTAGGTGA,0.0361
15,ATGTGTAA,0.352
16,AGAGCCTC,-0.422
17,ACGCCAAG,-0.0211
18,GGCCGGAC,-0.187
19,ACAGTAGT,-0.0747
20,GGGCACAC,0.178
21,CCTTCAAG,0.351
22,CATACAGC,-0.19
23,CCTATGTC,0.172
24,CGCGCGTC,0.0273
25,AGTAGGCG,0.0255

row,Sequence,PBM E-score
1,TACATACA,0.355
2,AGGCCTCC,-0.166
3,CATAGCGC,0.0893
4,CTGCAACA,0.0762
5,CCTACACG,0.336
6,CCGTGTCC,0.0332
7,AAGGCGCT,0.353
8,CATACATG,0.291
9,CACCTACA,0.227
10,TCAGGCGA,-0.0408
11,AAGGTAGC,0.149
12,CAGACATG,0.106
13,CGGAATAG,-0.201
14,AATTACAG,0.27
15,CTTAAAGC,0.00562
16,CAAGGCCA,0.0593
17,AACTTTCC,0.0113
18,ATACACGC,0.37
19,GATGTATA,0.195
20,CTCGAGCA,-0.0333
21,CATGTATA,0.376
22,AGGCCTTC,-0.154
23,GGATTACC,-0.0377
24,AAGTTCCG,0.0427
25,AGCTAACC,-0.152

row,Sequence,PBM E-score
1,ACGGAACC,0.0959
2,GACACGGA,0.22
3,CAGGTATC,0.056
4,AATAACAT,0.349
5,ACCTACCA,0.12
6,CCGCCTAC,-0.166
7,AGACAGAT,-0.0373
8,GTTTCCTA,0.411
9,ATGCAGGC,0.342
10,AAAGTGTC,0.0356
11,GATCCTCC,-0.303
12,ACACGTTG,0.305
13,CAAAGGTA,0.212
14,ACATAGGT,0.282
15,CGCTCAAG,-0.0197
16,CCCTGGTC,-0.315
17,CCGTGTCA,0.277
18,TGGGCACA,0.356
19,ACCATTAA,0.0184
20,CCCAACGA,-0.0748
21,TAAGGAGA,-0.0944
22,CAAAGGAA,0.415
23,AAGTAACC,0.00035
24,GACACGCA,0.246
25,ATGCACTC,-0.061

row,Sequence,PBM E-score
1,CCTGTGAA,0.254
2,CGAGGAAC,0.285
3,TTACACAA,0.42
4,AAAACATT,0.187
5,AGGGCCCT,-0.368
6,AAGAACCT,0.191
7,ATTACATC,0.356
8,GCCTACAC,0.344
9,CTTCCTTA,0.146
10,AACGTGCA,0.136
11,CGATCGCG,-0.102
12,CACTAGTG,-0.12
13,AAATGCGG,-0.0946
14,TATGTCAA,0.363
15,CCCAGGCA,0.461
16,TGCGTAAA,0.342
17,GAAACTCA,-0.0953
18,AGGTAACA,0.357
19,GAATTACC,0.0992
20,GAAAGGTA,0.228
21,GAGCCTGC,0.389
22,CAATTACG,0.26
23,TACGCGAA,0.221
24,CTTGCCGC,-0.231
25,CTGCCTAA,0.258

row,Sequence,PBM E-score
1,AAATGTAG,0.151
2,AATTACAA,0.362
3,GTTTTACA,0.371
4,CGCAGGAC,-0.0456
5,AACACGTA,0.32
6,ACCCAGCC,-0.259
7,CCTGCAGG,0.413
8,AAGGTCCC,-0.184
9,GGCCTGCA,-0.0526
10,CAATGGAC,-0.189
11,GAAGTACC,0.00084
12,GTTCCTGA,0.428
13,ATCGAAAG,-0.0284
14,ATTACACC,0.299
15,GCAAGACC,-0.0597
16,AACAGAAT,0.0192
17,ATCGTGTC,0.247
18,CCCCACGG,-0.224
19,CCCACAGA,-0.053
20,AAACACGA,0.292
21,TGTAATAA,0.375
22,GGCCTGAA,-0.277
